Assay outcomes (PubChem BioAssay)
DT40 TDP1 no CPT – qHTS for Inhibitors of human tyrosyl-DNA phosphodiesterase 1 (TDP1): qHTS in cells in absence of CPT. DT40 Tdp1-/- hTDP1 cells, no CPT, ATP luminescence, 48 h. Potency, µM (doses to about 46.2 µM), actives largely listed as inhibitors. 15% of 420,000 active. AID 686978, 2013; note: nearly all actives have a fitted effect of over 55% in size
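Chicken DT40 Tdp1-/- cells stably complemented with human TDP1 were seeded at 400 cells/well with DMSO in place of 20 nM camptothecin. After compound pinning, cells grew at least 48 hr at 37 °C; viability read by CellTiter-Glo luminescence.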
HT1080NT lethal – kills 2HG-producing HT-1080-NT fibrosarcoma cells; HT-1080-NT fibrosarcoma viability, CellTiter-Glo ATP luminescence, 48 h; Potency, µM (highest dose often 46.1 µM), hits mostly cytotoxic; 1.6% of 360,000 active;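 note: NT is the 2HG producing partner of a matched IDH1 knockdown line; nearly all actives have a fitted effect of over 55% in size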
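Read-out is CellTiter-Glo luminescence after 10 minutes at room temperature, following 48 hours' compound treatment of HT-1080-NT cells (750 cells/well, RPMI, 5% FBS, 37 degrees C).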
HT1080 IDH1KD tx – HT-1080 IDH1 knockdown cell toxicity (counter line) | HT-1080 IDH1 knockdown viability, ATP luminescence, 48 h | Potency, µM (highest dose often 46.1 µM), hits mostly cytotoxic | 2% of 360,000 active
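Viability of IDH1-knockdown HT-1080 fibrosarcoma cells was assessed by CellTiter-Glo after 48 h at 37 °C with titrated compound; concentration-effect curves were classified by fit quality and response size.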
DT40 TDP1 CPT – growth inhibition of DT40 Tdp1-/-;hTDP1 cells with camptothecin (screen for TDP1 inhibitors) | chicken DT40 Tdp1-/-;hTDP1 cells + 20 nM CPT, ATP luminescence, 48 h | Potency, µM (doses to about 46.2 µM), most hits filed as inhibitors | 12% of 420,000 active | AID 686979; note: nearly all actives have a fitted effect of over 55% in size
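Chicken DT40 Tdp1-/- cells stably complemented with human TDP1 were seeded at 400 cells/well in medium containing 20 nM camptothecin, exposed to pin-transferred compounds, and grown at 37 °C for at least 48 hr. Viability was read as ATP luminescence.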
IL-1B inflam inh – blocks inflammasome-driven IL-1 beta release; THP-1 LPS/ATP IL-1B secretion, AlphaLISA, 16 h; active compounds read low; 4.7% of 360,000 active; activity change, % at 57.5 µM; in the data active = activity change below about -50%; inconclusive = mostly about -30% to -49%
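THP-1 cells pretreated 1 hr with compounds (up to 57.5 uM final), then stimulated with LPS (250 ng/mL final) plus ATP (1.25 mM final); secreted IL-1B measured by AlphaLISA after 16 hr, decreased signal indicating inhibition.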
Large screens that a line does not name were inactive. Most compounds without a hit are left out; they make up all but 19% or so of the library. Unless noted, calls come from the whole dose curve; as a rule, active = well fitted curve in the direction sought with a large enough effect; inconclusive = small, poorly fitted or top-dose-only effect, or another doubt; inactive = no such curve, though single readings can be large; an effect the other way counts as inactive or inconclusive.

Cc1cc(C)n(CCc2nc(-c3ccc(F)cc3)cs2)n1	DT40 TDP1 no CPT inconclusive, DT40 TDP1 CPT inconclusive, IL-1B inflam inh inconclusive
CCOc1ccc(N2C=Nc3ccc(OCC)cc3C2)cc1	DT40 TDP1 no CPT 18.4µM, DT40 TDP1 CPT 20.6µM, IL-1B inflam inh -59.5
Cc1cc(C)c(NC(=O)CS(=O)CC(=O)NC2CCCc3ccccc32)c(C)c1 (stereo not given)	none
Cc1cc(NC(=O)C(C)SCC(=O)N(C)Cc2ccccc2F)no1 (stereo not given)	none
CCOC(=O)Nc1cccc(OCC(=O)Nc2ccccc2OC)c1	DT40 TDP1 no CPT inconclusive
Cc1nc2c(=O)n(C)c(=O)n(C)c2nc1Cl	DT40 TDP1 no CPT 1.2µM, HT1080NT lethal 9.2µM, HT1080 IDH1KD tx 5.8µM, DT40 TDP1 CPT 0.58µM, IL-1B inflam inh -99
ClCc1ncc(-c2ccc(Cl)cc2)o1	DT40 TDP1 no CPT 16.4µM, DT40 TDP1 CPT 14.6µM, IL-1B inflam inh inconclusive
COc1ccc(NC(=O)NC2CCCc3ccccc32)c(OC)c1 (stereo not given)	DT40 TDP1 CPT inconclusive
CC(=O)N(c1ccc2oc(=O)sc2c1)S(=O)(=O)c1ccccc1	DT40 TDP1 no CPT 10.3µM, DT40 TDP1 CPT inconclusive
O=C(NCCNC(=O)c1ccccn1)c1ccc(F)cc1	none
CCn1cc2nc(SCc3ccc(F)cc3)n(Cc3ccc(Cl)cc3)c(=O)c2n1	DT40 TDP1 no CPT 3.3µM, DT40 TDP1 CPT 6.5µM (no result: HT1080NT lethal, HT1080 IDH1KD tx, IL-1B inflam inh)
CC(C)N1C/C(=C/c2ccsc2)C(=O)/C(=C/c2ccsc2)C1	DT40 TDP1 no CPT 5.8µM, HT1080NT lethal inconclusive, HT1080 IDH1KD tx inconclusive, DT40 TDP1 CPT 2.9µM, IL-1B inflam inh -96
Cn1c(NCCc2ccncc2)nc2cc(-c3cccc(Cl)c3)sc2c1=O	none
COC(=O)[C@]12CCCCC=C1N(Cc1ccc(Cl)cc1Cl)C(=O)[C@H](CC(=O)NCCCCc1ccccc1)C2	DT40 TDP1 no CPT inconclusive, HT1080NT lethal inconclusive, HT1080 IDH1KD tx inconclusive, DT40 TDP1 CPT inconclusive, IL-1B inflam inh -51
N#C/C(=C\c1ccc(OCC(N)=O)cc1)S(=O)(=O)c1ccccc1	none
COc1ccc(NC(=S)NC2CCCCCC2)c(OC)c1	DT40 TDP1 no CPT 23.1µM, DT40 TDP1 CPT inconclusive
COC(=O)c1ccc(CSc2nc3ccccc3c(=O)n2-c2ccccc2)o1	DT40 TDP1 no CPT inconclusive, DT40 TDP1 CPT inconclusive
COC(=O)c1ccccc1CCC(C)=O	DT40 TDP1 no CPT 16µM, DT40 TDP1 CPT inconclusive
O=C(/C=C/c1ccc(O)cc1)c1ccc(NC2=C(N3CCCCC3)C(=O)c3ccccc3C2=O)cc1	DT40 TDP1 no CPT 1.64µM, HT1080 IDH1KD tx inconclusive, DT40 TDP1 CPT 1.3µM, IL-1B inflam inh inconclusive
COc1ccccc1N(C(=O)CNC(=O)c1ccco1)C(C(=O)NCC1CCCO1)c1ccccc1 (stereo not given)	none
CC(C)c1c(C(=O)N/N=C/c2cccc(OCc3ccccc3)c2)nnn1-c1nonc1N	IL-1B inflam inh -84.5
C=CCNC(=S)N/N=C(\C)c1cc(OC)c(OC)c(OC)c1	DT40 TDP1 no CPT 2.9µM, DT40 TDP1 CPT 4.1µM
N#C/C(=C\c1cc2ccccc2nc1N1CCOCC1)C(=O)Nc1ccc(N2CCOCC2)cc1	DT40 TDP1 no CPT 16.4µM, DT40 TDP1 CPT 13µM
Cc1ccc(S(=O)(=O)N2CC3(O)CN(C(=O)OC(C)C)N(C(=O)OC(C)C)CC3(OC(=O)Nc3c(C)noc3C)C2)cc1 (stereo not given)	DT40 TDP1 no CPT inconclusive, DT40 TDP1 CPT inconclusive
CCOC(=O)CNS(=O)(=O)c1ccc2c3c(cccc13)C(=O)N2CC	IL-1B inflam inh -86
